Measured values taken from the supplement of paper PMC9950053.
Where a name gives a salt, the structure may show the parent alone.

System: Danio rerio larvae (5 dpf)
Assay: startle (activity period 16 minus period 15, 20-s interval sound) minus DMSO control (percentage points); higher = stronger startle response than DMSO larvae
Conditions: 10 µM; exposure time: 3 h pre-incubation + 3 h imaging
Experimental: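 Wild-type 5 dpf zebrafish larvae (n=48 per drug, 96-well plates, 28.5 °C) were exposed to Tocris FDA-approved library compounds at 10 µM (0.1% DMSO) for 3 h before and 3 h during imaging. Images were taken every 6 s during visual and acoustic stimuli, and larvae were tracked with Z-LaP Tracker. Each measure is the treated-group mean minus the DMSO control mean (n=844), in percentage points. This mapping covers compounds with 5-character plate codes.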

Row | Compound | startle
1 | COc1ccc(C(CN(C)C)C2(O)CCCCC2)cc1 (stereo unspecified) [Venlafaxine hydrochloride] | -6.7
